Molecules are shown by their SMILES. Results filed as inconclusive are left out. Unmarked numbers belong to inactive results. Calls of active or inactive are those of the source. Calls follow the shape of the dose curve; as a rule, active = well fitted curve in either direction with a large enough effect (not every such curve was filed as active); inconclusive = small, poorly fitted or top-dose-only effect, or another doubt; inactive = flat fitted curve, though single readings scatter.

The values that follow come from PubChem BioAssay (NCATS).
% is scaled to controls: 0 for no effect and ±100 for the full control effect.

The assay has as its target Mitogen-activated protein kinase 10 (Mus musculus) (UniProt Q61831). The assay is described as follows: JNK3 AlphaScreen Assay (AID 530).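 Also: kinase came from lysate of stimulated human HepG2 cells.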 The following applies: JNK3 lysate, c-Jun phosphorylation; series mostly up to 57.1 µM; activity change, negative = inhibition: at the top concentration. The source says: NIH Chemical Genomics Center [NCGC]
NIH Molecular Libraries Screening Centers Network [MLSCN]
The c-jun N-terminal kinase (JNK) family are serine/threonine protein kinases that phosphorylate c-jun, a component of the transcription factor […] (AP-1). JNK kinases are members of the mitogen-activated protein kinase family including the extracellular regulated kinases and p38 kinases. Three JNK genes (JNK 1, 2, and 3) have been identified in humans so far. JNK1 and JNK2 have a broad distribution and JNK3 is primarily found in neuronal tissues and cardiac myocytes.
JNK3 has been under consideration as a target for the treatment of neurodegenerative disorders. […] JNK pathway is also involved in pathological process in a mouse model of Parkinson's disease (Xia et al., 2001).
Given these potential tissue distributions and links to neuroprotection, JNK3 inhibitors should provide useful investigational tools to study the role of this kinase in several diseases including, arthritis, stroke, myocardial infarction, ischemic injury and Parkinson's disease.
A homogeneous AlphaScreen is developed to measure the activity of JNK3. AlphaScreen is a two bead-based proximity-dependent chemical energy transfer luminescent assay platform. The phosphorylation of a biotinylated c-jun substrate by JNK3 can be detected with an antibody raised against phosphorylated c-jun. This process brings streptavidin donor beads and Protein-A acceptor beads to within a proximity range of <200 nm, and subsequently lead a chemical luminescent reaction upon exciting donor beads with 680 nm laser excitation light. Inhibition of JNK3 activity by small molecules and subsequent decrease in the antibody binding to biotinylated c-jun could attenuate or abolish this chemical luminescent reaction.
Yang DD, Kuan CY, Whitmarsh AJ, Rincon M, Zheng TS, Davis RJ, Rakic P and Flavell RA (1997) Absence of excitotoxicity-induced apoptosis in the hippocampus of mice lacking the Jnk3 gene. Nature 389:865-870. [PMID: 9349820]
Herdegen T, Claret FX, Kallunki T, Martin-Villalba A, Winter C, Hunter T, and Karin M (1998) Lasting N-terminal phosphorylation of c-Jun and activation of c-Jun N-terminal kinases after neuronal injury. J.Neurosci. 18:5124-5135. [PMID: 9651196]
Xia XG, Harding T, Weller M, Bieneman A, Uney JB and Schulz JB (2001) Gene transfer of the JNK interacting protein-1 protects dopaminergic neurons in the MPTP model of Parkinson's disease. Proc.Natl.Acad.Sci.U.S.A. 98:10433-10438.
NCGC Assay Protocol Summary:
GST-cJun (1-79) (Stratagene, La Jolla CA, #205145) was biotnylated by PerkinElmer (PerkinElmer-BioSignalInc. Montreal, Canada) and was detectable by the streptavidin Donor beads. Anti-(phospho)cJun (Ser73) antibody was from UpState (Charlottesvilles, VA, #06-659). JNK3-containing lysates were generated from HepG2 cells and pre-activated by interleukin1-beta and tumor necrosis factor alpha. All reagents were stored at -20 C before using. Phosphorylated biotinylated-GST-cJun was recognized by Anti-(phospho)cJun (Ser73) antibody and this process brings acceptor and donor beads together. Therefore JNK3 phosphorylation of cJun can be measured by Alpha reading by EnVision (PerkinElmer, Boston, MA).
The composition of kinase buffer was (in mM) 20 tris- HCl (pH 7.6) 10 MgCl2, 1 DTT, and 0.1 Na3VO4 and 0.01% Tween-20. Beads were diluted in detection buffer containing (in mM) 20 tris-HCl (pH 7.7), 20 NaCl and 80 EDTA and 0.3% BSA. The assay was performed at room temperature. All compounds were screened as titrations from 0.6 nM to 46 uM final concentration. The assay was performed in 1536-well format (white solid bottom and untreated) as follows:
Sequence,Parameter,Value,Description
1,Reagent,3 uL,Biotin-GST-cJun, Anti-(phospho)cJun and pre-activated JNK3-containing lysates
2,Compound,23 nL,Final concentration was 0.6nM to 46uM
3,Time,15 minutes,Room Temperature
4,Reagent,1 uL,ATP final concentration 10uM
6,Reagent,0.5 uL,2ng/well bead mixture
[…]
With `O=S(=O)(O)C1CCNCC1`, the “activity change, negative = inhibition” value is 5.49%.
Regarding `CCCCC(CC)CN` (stereo not given), the Potency result was “inactive”.
For `O=c1c(-c2ccccc2)nc2cncnc2n1Cc1ccccc1`, the “activity change, negative = inhibition” value is -20.9%.
Same read-out and setting: with `CN(Cc1ccco1)c1ncnc2ccc(-c3cccc(NS(C)(=O)=O)c3)cc12` the figure was -5.05%; with `CCNc1ncc2nc(-c3cccs3)c(=O)n(CCC#N)c2n1`, 23.2%; with `COCCn1c(=O)c(-c2cccs2)nc2cnc(N3CCNCC3)nc21`, 31%.
Still for that read-out and setting: with `Nc1ccc(Cl)cc1Cl` the figure was -7.24%.
Turning to `COc1ccc(Oc2ncc3nc(-c4cccc(C#N)c4)c(=O)n(Cc4cccc(OC)c4)c3n2)cc1`, the “activity change, negative = inhibition” value is -17.5%.
The same measure, in the same setting: with `O=C(O)c1ccccc1C(c1ccc(O)cc1)c1ccc(O)cc1` the figure was -8.36%; with `COc1ccccc1CNc1ncnc2ccc(-c3cccc(NS(C)(=O)=O)c3)cc12`, -6.27%.
Turning to `C=CC(=O)OCCOCCOCCOCCOC(=O)C=C`, the Potency entry is “inactive”.
For the compound `COc1ccc(Oc2ncc3nc(-c4ccccc4)c(=O)n(C[C@H]4CCCO4)c3n2)cc1`, the “activity change, negative = inhibition” value was 1.39%.
Same read-out and setting: in the case of `COc1cccc(Cn2c(=O)c(CCc3ccccc3)nc3cnc(N4CCN(C)CC4)nc32)c1` it was -8.95%.
Still for that read-out and setting: with `c1ccc(NN(Cc2cnccn2)c2ccccc2)cc1` the figure was 3.55% [at 11.4 µM]; with `COCCn1c(=O)c(-c2cccc(C#N)c2)nc2cnc(OCc3ccccc3)nc21`, -4.93%.
In the case of `Clc1ccccc1NN(Cc1ccncc1)c1ccccc1Cl`, the activity change, negative = inhibition is 3.26% [at 11.4 µM].
With `Cc1ccccc1-c1ccc2ncnc(NCCN3CCOCC3)c2c1`, the “activity change, negative = inhibition” value is 1.64%.
For the compound `COc1ccc(-c2nc3cnc(N4CCN(C)CC4)nc3n(CCc3ccccc3)c2=O)cc1`, the “activity change, negative = inhibition” value was 20.5%.
Still for that read-out and setting: with `CN(C)c1nc(-c2cccc(NS(C)(=O)=O)c2)nc2ccccc12` the figure was 1.74%.
Same read-out and setting: in the case of `N#CCCn1c(=O)c(-c2ccc(Cl)cc2)nc2cnc(N3CCOCC3)nc21` it was 4.33%.
Turning to `CN(C)CCCCCCN(C)C`, the “activity change, negative = inhibition” value was -16.6%.
As for `C/C=C\c1ccc(OC)cc1`, the “activity change, negative = inhibition” value was -4.58%.
The same measure, in the same setting: in the case of `COCCn1c(=O)c(-c2ccc(F)cc2)nc2cnc(Nc3cccc(OC)c3)nc21` it was 9.37%; in that of `Cc1noc(C)c1-c1nc(N2CCN(C)CC2)c2ccccc2n1`, 2.72%.
Same read-out and setting: with `Cc1ccc([N+](=O)[O-])c(C)c1` the figure was 2.55%; with `COCCn1c(=O)c(-c2cccc(C#N)c2)nc2cnc(Oc3cccc(Cl)c3)nc21`, -5.09%; with `N#Cc1cccc(-c2nc(NCCN3CCOCC3)c3ccccc3n2)c1`, -6.06%.
Take `c1ccc2scnc2c1`: the “activity change, negative = inhibition” value is 28.5%.
As for `O=c1c(-c2cccc(F)c2)nc2cncnc2n1Cc1ccc(F)cc1`, the “activity change, negative = inhibition” value was -14.1%.
As to `COc1cccc(Cn2c(=O)cnc3cnc(Nc4cccc(OC)c4)nc32)c1`, the “activity change, negative = inhibition” value was -3.71%.
On the same count and under the same terms, in the case of `COc1cccc(-c2ccc3ncnc(Nc4ccccc4)c3c2)c1` it was 16.5%; in that of `Cc1nc2cnc(Oc3cccc(Cl)c3)nc2n(Cc2ccc(F)cc2)c1=O`, 13.8%; in that of `COc1ccc2[nH]cc(CCNc3ncncc3-c3ccc4c(c3)OCO4)c2c1`, -28.3%.
Turning to `O=[N+]([O-])c1cccc(Cl)c1Cl`, the “activity change, negative = inhibition” value was -0.537%.
For the compound `O=C(c1cnccn1)N1CCC[C@@]2(CCN(c3cccc(-c4ccccc4)c3)C2)C1`, the “activity change, negative = inhibition” value was -26.4%.
`COc1ccc2[nH]cc(CCNc3nc(-c4c(C)noc4C)nc4ccccc34)c2c1`: the “activity change, negative = inhibition” value was -5.28%.
Same read-out and setting: in the case of `O=S(=O)(O)c1ccccc1` it was 11.9%.
Still for that read-out and setting: in the case of `Cc1ccccc1-c1ccc2ncnc(-n3ccnc3)c2c1` it was -2.15%; in that of `COc1ccc2[nH]cc(CCNc3ncncc3-c3ccccc3C(F)(F)F)c2c1`, -12.2%; in that of `CC(C)C[C@H](N)CSSC[C@@H](N)CC(C)C`, -8.54%.
